Bioassay records deposited in PubChem BioAssay by National Center for Advancing Translational Sciences (NCATS).
aSyn yeast inh – inhibitors of alpha-synuclein toxicity in yeast | actives 0.14% (n = 370,000) | AID 652106 | Potency, µM (titrated, usually from 46.1 µM), inactives show at the highest dose growth rescue (activation), actives largely listed as activators | Yeast expressing alpha-synuclein, growth rescue, BacTiter-Glo, 24 h; note: % of control where 0% means no effect; nearly all actives have a fitted effect of over 65% in size
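Rescue of yeast growth: cells expressing toxic alpha-synuclein, induced in galactose at OD600 0.02, incubated with compound 24 h at 30 C. ATP luminescence quantified growth; inhibitors of toxicity appear as activators.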
Abeta rescue – A-beta toxicity reversal in yeast. yeast expressing A-beta42, growth rescue, OD600, 48 h; response scale: 0% DMSO, 100% iron-clioquinol control. actives 0.063% (n = 410,000). Potency, µM (titrated, usually from 46.1 µM), usual class: activators; note: nearly all actives have a fitted effect of over 55% in size
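Yeast growth medium received pinned compounds, then yeast cells expressing toxic A-beta were added; plates incubated at 30 C for 48 hr. Growth read as absorbance at 600 nm, normalized to DMSO and equimolar FeCl3 plus clioquinol controls.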
AT treatment – potential ataxia-telangiectasia treatment | F2112 A-T fibroblasts, KAP-1 phosphorylation AlphaLISA; neocarzinostatin DNA damage 30 min before lysis | Potency, µM (doses to about 57.5 µM), for the others: at the highest dose activation, most hits filed as activators | actives 0.19% (n = 320,000) | AID 485349; note: % of control where 0% means no effect; nearly all actives have a fitted effect of over 45% in size
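ATM-like activity read as KAP-1 phosphorylation via AlphaLISA donor/acceptor antibody pairs after lysis and 6 hr at 25C. Cells were ATM-null patient fibroblasts (F2112, hTERT), dosed 60 min, then exposed to the DSB inducer NCS for 30 min.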
Mito fusion act – inhibitors of mitochondrial division or activators of mitochondrial fusion; AID 485298; S. cerevisiae fusion-defective mutant growth rescue, CellTiterGlo 48 h; actives 0.23% (n = 320,000); Potency, µM (top dose mostly 46.1 µM), for the others: top-dose growth rescue (activation), hits mostly activators; note: % of control where 0% means no effect; nearly all actives have a fitted effect of over 45% in size
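Read-out: ATP-based luminescence (CellTiterGlo, 10 min ambient) reporting growth of fusion-defective ts yeast after 48 hours at 37C on glycerol/ethanol YPEG medium in the presence of compound.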
FUS suppressor – rescues growth of FUS-expressing yeast | Potency, µM (titrated, usually from 76.6 µM), most hits filed as activators | S. cerevisiae FUS-expressing, growth rescue, OD600, 24 h | actives 0.24% (n = 390,000) | AID 1347120;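 note: plate controls were DMSO vehicle for no effect and reference control for full effect; nearly all actives have a fitted effect of over 55% in size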
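Compound concentration series was pinned onto galactose-induced FUS-expressing yeast seeded at OD 0.005. Plates sat 24hr at 30C; absorbance at 600 nm gave growth. DMSO served as background control.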
TDP43 rescue – inhibitors of TDP-43 toxicity in yeast; actives 1.8% (n = 410,000); Potency, µM (titrated, usually from 46.1 µM), without a hit: at the top dose growth rescue (activation), most hits filed as activators; TDP-43 expressing yeast growth rescue, BacTiter-Glo, 24 h; AID 652104; note: % of control where 0% means no effect; nearly all actives have a fitted effect of over 50% in size
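Yeast cells expressing TDP-43 under galactose induction are exposed to compounds for 24 hr at 30 deg C. BacTiter-Glo luminescence measures growth, so protective compounds score as activators.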
Active calls of the source: *; i = inactive; u = inconclusive; x = no result shown; ! = not confirmed by another sample. Rows were chosen to be rich in hits. Some 2.4% of all compounds tested hit in one or more screens of this group. Calls come from the whole dose curve; as a rule, active = well fitted curve in the direction sought with a large enough effect; inconclusive = small, poorly fitted or top-dose-only effect, or another doubt; inactive = no such curve, though single readings can be large; an effect the other way counts as inactive or inconclusive. Potency is the fitted concentration of half-maximal effect.

SMILES	aSyn yeast inh	Abeta rescue	AT treatment	Mito fusion act	FUS suppressor	TDP43 rescue
C[C@]12Cc3cn4c(nc3C=C1CCC1C2CC[C@@]2(C)[C@H]1CC[C@@]2(O)C#N)nc1ccccc14 (some centres not stated)	19.3%	x	x	u	x	x
C[C@H]1[C@H](OC(=O)CCC(=O)NCc2ccc(C(=O)O)cc2)O[C@@H]2O[C@@]3(C)CC[C@H]4[C@H](C)CC[C@@H]1C24OO3	-9.3%	i	-11.8%	21.2%	i	22.4µM*
COc1ccc(Nc2nc(N)nc(CSc3nc4ccccc4s3)n2)cc1	x	i	x	x	u	20µM*
O=[N+]([O-])c1ccc(S(=O)(=O)N2CCn3cccc3C2c2ccccc2F)cc1 (configuration not stated)	x	i	x	x	u	22.4µM*
CC(C)(C)c1ccc(C(=O)Nc2ccc3nc(SCC(=O)N4CCCC4)sc3c2)cc1	x	i	x	x	u	u
CCC(=O)Nc1ccc(C(=O)NNC(=O)c2cc([N+](=O)[O-])cc([N+](=O)[O-])c2)cc1	-1.0%	i	1.5%	3.1%	i	-23.5%
CC1C(OC(=O)CCC(=O)NC(C)(C)CO)O[C@H]2OC3(C)CC[C@H]4[C@H](C)CCC1C24OO3 (some centres not stated)	-10.1%	i	2.0%	24.9%	i	22.4µM*
Cn1cccc1C(=O)OCC(=O)NCCc1ccc(S(N)(=O)=O)cc1	-2.9%	i	14.3%	x	x	-31.4%
Nc1c2c(nc3sc4c(c13)CCCCC4)CCCC2	-4.0%	i	1.0%	9.7%	i	1.6%
Oc1ccccc1/C=N/[n+]1ccccc1	-1.5%	i	-3.8%	2.4%	i	-24.6%
COc1ccc(-c2cc(C(=O)N3CCN(c4ccccc4OC)CC3)c3cc(C(C)C)ccc3n2)cc1	x	i	x	x	i	u
COCCNP(=O)(c1ccccc1)c1nc2ccccc2s1 (configuration not stated)	x	x	6.8%	3.5%	x	x
BrCC1C[n+]2c(SCc3ccccc3)nc3sc4c(c3c2O1)CCCC4 (configuration not stated)	1.3%	i	39.8µM*	27.3%	u	u
Cc1ccccc1C(=O)Nc1ccc2nc(SCC(=O)N(C)c3ccccc3)sc2c1	x	i	x	x	u	35.5µM*
C[C@]12CC[C@H]3[C@@H](CCC4=CC(=O)CC[C@@]43C)[C@@H]1CC[C@@H]2O	-3.3%	i	0.6%	x	i	u
N#CC1(c2ccccc2)CCN(C2CC(=O)N(c3ccc(F)cc3)C2=O)CC1 (configuration not stated)	-1.1%	i	-2.5%	-7.7%	i	-1.0%
CC(C)CC(NC(=O)CCCNC(=O)CCC(=O)OC1O[C@H]2OC3(C)CC[C@H]4[C@H](C)CCC(C1C)C24OO3)C(=O)O (some centres not stated)	-1.9%	i	6.1%	16.2%	i	20µM*
N#CCCN	-7.5%	x	x	-3.4%	x	x
COc1ccc(N2C(=O)CC(N3CC=C(c4ccccc4)CC3)C2=O)cc1 (configuration not stated)	u	i	5.7%	-9.4%	i	22.4µM*
O=C1/C(=C/c2ccc([N+](=O)[O-])cc2)N2CCC1CC2	3.1%	i	3.8%	-1.3%	x	0.0%
Cc1onc(-c2ccccc2)c1C(=O)N[C@@H]1C(=O)N2C1SC(C)(C)[C@@H]2C(=O)O (some centres not stated)	-0.4%	i	x	x	i	u
COc1cc2c(cc1O)CC[C@@H]1[C@@H]2CC[C@]2(C)[C@@H](O)CC[C@@H]12	26.3%	i	x	20.6µM*!	i	u
